PubChem BioAssay AID485313 (National Center for Advancing Translational Sciences (NCATS), 2010)
Screen size: about 320,000 compounds; about 7,600 (2.4%) were called active. Inconclusive results (about 3%) are left out. Calls follow the shape of the dose curve; as a rule, active = well fitted activation curve with a large enough effect; inconclusive = small, poorly fitted or top-dose-only effect; inactive = no such curve, though single readings can be large or run the other way. This excerpt belongs to a sample that is enriched for actives.

experiment: qHTS Assay for NPC1 Promoter Activators; settings: Huh7 NPC1 promoter luciferase reporter, 24 h; series mostly up to 9.22 µM; activation: at the top concentration; also: nearly all actives have a fitted effect of over 60% in size; as to activation: % of control where 0% means no effect
Source text: NIH Chemical Genomics Center [NCGC] NIH Molecular Libraries Probe Production centers Network [MLPCN] MLPCN Grant: MH089375-01A1 Assay Submitter (PI): Yiannis A. Ioannou NCGC Assay Overview: Niemann Pick Type C (NPC) is a rare neurodegenerative lipidosis that is characterized by lipid storage in the endosomal/lysosomal system. Treatment modalities for this devastating disease are currently non-existent due to the severe obstacles associated with accessing the central nervous system with proteins or genes. The majority of mutations causing NPC disease are missense mutations that are distributed throughout the length of the NPC1 protein, with the most prevalent being the I1061T allele. Although NPC1 mutant proteins may be functional, they are typically trapped in the ER due to misfolding. […] We have developed and optimized a cell based luciferase reporter assay in 1536 well format for the identification of up-regulators of the mutant NPC1 promoter.
The NPC1 promoter is cloned in front of the luciferase reporter gene, therefore NPC promoter activation results in luciferase expression. Frozen stock of the NPC1 promoter transfected Huh7 cells were obtained from the laboratory of Dr. Yiannis Ioannou (The Mount Sinai School of Medicine, New York, NY). Cells were propagated and maintained at NCGC in medium containing RPMI-1640 supplemented with 10% FBS, 2mM L-glutamine, and 50ug/ml penicillin/streptomycin. Cells were harvested in and plated for assays in OP-MEM I reduced-serum medium supplemented with 10% FBS. The Amplite luciferase reporter gene assay kit was purchased from ABD Bioquest and prepared/stored according to manufacturers recommendations. qHTS Assay Setup: 1.#Dispensed 5ul of Huh7 cells stably expressing NPC1-luciferase at a density of 1500 cells per well 1536-well plates. 2.#Incubate cells at 37C, 5% CO2, and 95% humidity for 2 hours. 3.#Transferred 23nl per well of compound in DMSO solution. 4.#Incubated at 37C, 5% CO2, and 95% humidity for 24 hours. 5.#Dispensed 3ul per well of Amplite reagent(ABD Bioquest) per well. 6.#Incubate at ambient for 10 minutes. 7.#Read using the luminescence protocol on the ViewLux plate reader (Perkin Elmer).
Potency is read from the fitted curve at half-maximal effect.

SMILES | activation | Potency
CCOC(=O)N1CCN(Cc2nc(N)nc(Nc3ccc(C)cc3)n2)CC1 | -3.41% (inactive) | 
Cc1nc2cc(NC(=O)NC3CC3)ccc2n1C | 7.08% (inactive) | 
O=C(c1cc(-c2ccc(Cl)cc2)on1)N1CCN(c2ccccc2)CC1 | 13.6% (inactive) | 
Cc1ccn(CCC(=O)N2c3ccccc3CC2C)n1 (centres undefined) | -2.45% (inactive) | 
Cc1ncc(CC(=O)n2cc(C(=O)c3cc(Cl)ccc3O)cn2)s1 | 1.35% (inactive) | 
Cc1cc(C)c(S(=O)(=O)N2CCC(C(=O)OCc3c(C)noc3C)CC2)c(C)c1 | -2.63% (inactive) | 
COc1cc(SC)ccc1C(=O)N(Cc1ccccc1)c1ccccc1 | -0.508% (inactive) | 
CCCn1c(N)c(C(=O)CSc2nnc3n2CCCCC3)c(=O)[nH]c1=O | 0.178% (inactive) | 
C[C@H](OC(=O)n1ccnc1)[C@@H]1O[C@@]2(C)CCC[C@@H]1O2 | -1.99% (inactive) | 
CCc1ccc(NC(=O)N2CCc3ccccc3C2)cc1 |  | 2.24 µM (active)
COc1ccc(/C=N/NC(=O)Nc2ccc3nsnc3c2)c(OC)c1 | -0.0419% (inactive) | 
CC(c1ccccn1)N(C)C(=O)c1ccc2nc(Cc3cccc(Cl)c3)oc2c1 (centres undefined) |  | 3.98 µM (active)
Cc1noc(C)c1C(=O)NCC1COc2ccccc2O1 (centres undefined) | -1.09% (inactive) | 
COc1cc(C(=O)Nc2ncccc2C)ccc1OCC(=O)N1CCOCC1 | -2.59% (inactive) | 
Cc1ccc(CN2CC(C(=O)NNC(=O)Cn3ccc(C(F)(F)F)n3)CC2=O)cc1 (centres undefined) | -1.82% (inactive) | 
O=C1CC[C@H](O)CCN1[C@H](CSc1ccc(Br)cc1)Cc1ccccc1 | -5.67% (inactive) | 
CCn1c(NC(=O)c2nn(C)cc2Br)nc2ccccc21 | 0.149% (inactive) | 
O=C(CNc1ccccc1N1CCCC1=O)Nc1cc(Cl)ccc1-n1cncn1 | -0.612% (inactive) | 
Cc1ccc(-n2nc3ccc(NC(=O)/C=C/c4ccco4)cc3n2)cc1C | 28.9% (inactive) | 
CNS(=O)(=O)c1cccc(C(=O)OCC(=O)N2c3ccccc3NC(=O)C2(C)C)c1 | -0.887% (inactive) | 
COc1cccc(-c2ccc3c(c2)S(=O)(=O)c2cccc(C(=O)O)c2C3=O)c1OC | -0.373% (inactive) | 
COc1cc(OC)cc(C(=O)OCC(=O)Nc2ccc(F)cc2F)c1 | -1.57% (inactive) | 
Cc1occc1-c1nnc(SCC(=O)NC2(C#N)CCCC2)n1C | -2.37% (inactive) | 
O=C(CN1CCN(C2CCS(=O)(=O)C2)CC1)N1N=C(c2ccc(Cl)cc2)CC1c1ccco1 (centres undefined) | -0.837% (inactive) | 
Cc1ccc(CSc2ccc(S(=O)(=O)N3CCCCC3)cn2)cc1 | 0.776% (inactive) | 
Cc1ccc(C(=O)CNc2ccc(F)cc2)cc1 | -1.15% (inactive) | 

SMILES | activation | Potency
NC(=O)c1c(NC(=O)c2ccccc2)sc2c1CCCC2 |  | 3.98 µM (active)
Cc1ccc(NC(=O)C(C)Sc2nnc(C3CC3)n2C2CC2)cc1S(=O)(=O)N1CCOCC1 (centres undefined) | 0.24% (inactive) | 
COC(=O)c1ccc(NCC(=O)N2CCCCCC2)cc1 | 27.8% (inactive) | 
COc1ccc(-c2noc(CSc3ccc(C)cc3)n2)cc1 | -2.46% (inactive) | 
Cc1ccc(C)c(NC(=O)C(c2ccccc2)N2CCN(CC(=O)NC3CC3)CC2)c1 (centres undefined) | -2.67% (inactive) | 
O=C(Nc1ccc(NC(=O)c2ccccc2F)cc1)c1ccccc1F | -6.42% (inactive) | 
CCC(=O)Nc1ccc(C(=O)Nc2cccc(OC)c2)cc1 | 27.4% (inactive) | 
CC(C)n1ncc2c(C(=O)NCc3ccccc3CN(C)C)cc(C3CC3)nc21 | -4.26% (inactive) | 
O=C(Nc1nc2ccc([N+](=O)[O-])cc2s1)c1ccncc1 |  | 1.41 µM (active)
COc1ccc(CNC(=O)CN2C(=O)NC3(CCCc4sccc43)C2=O)cc1 (centres undefined) | -0.775% (inactive) | 
CCCCc1ccc(NC(=S)N2CCCC(CO)C2)cc1 (centres undefined) |  | 1.58 µM (active)
O=C(Nc1ccc(C(F)(F)F)cc1)c1cccc(-n2cnnn2)c1 | -7.93% (inactive) | 
OCCCN1c2ccccc2Nc2nnc(-c3ccccc3)cc21 |  | 2.24 µM (active)
COc1ccccc1CNC(=O)CCCN1C(=O)NC2(CCCC2)C1=O | -1.89% (inactive) | 
CC(=O)Nc1ccc(NC(=O)CSc2nnnn2C2CCCCC2)cc1 | -0.375% (inactive) | 
C/C(=N/NC(=O)C1COc2ccccc2O1)c1ccco1 (centres undefined) | -0.848% (inactive) | 
Cn1c(CCN2CCCCCC2)nc2cc(NC(=O)Nc3ccccc3)ccc21 |  | 4.47 µM (active)
CN(C)S(=O)(=O)c1ccc(C(=O)NCC2(N3CCOCC3)CCCCC2)cc1 | -6.14% (inactive) | 
CC(=O)NCc1ccc(-c2csc(NC(=O)CCCc3nc4ccccc4c(=O)[nH]3)n2)cc1 | -1.72% (inactive) | 
CCOc1cc(CN2CCN(C(=O)CC(C)C)CC2)ccc1OC | -0.87% (inactive) | 
COc1ccc(N2C(=O)/C(=C\c3ccco3)N=C2SCC(N)=O)cc1Cl | -3.08% (inactive) | 
O=C(O)c1ccccc1N=N/C(=N/Nc1cc(S(=O)(=O)O)ccc1O)c1ccccc1 | 10.8% (inactive) | 
O=C(O[C@H]1[C@H](Cc2ccccc2)NS(=O)(=O)[C@H]2C[C@@H]3C=C[C@]12O3)c1ccc([N+](=O)[O-])cc1 | -3.6% (inactive) | 
CC(OC(=O)c1cc2ccccc2o1)C(=O)Nc1ccc(N2CCOCC2)cc1 (centres undefined) | 1.21% (inactive) | 
O=C(CSc1nnc2ccccn12)c1ccccc1 |  | 3.55 µM (active)
CC1(C)CC(=O)C=C(c2cccc3c2Oc2ccccc2S3)C1 | 0.0234% (inactive) | 

SMILES | activation | Potency
C[C@@H](NC(=O)c1nc[nH]c1C(=O)N1CCN(C(=O)OC(C)(C)C)CC1)c1ccccc1 | -3.87% (inactive) | 
CCOC(=O)CC1(NC(=O)c2cc(COc3cncc(Cl)c3)on2)CCCCC1 | -0.872% (inactive) | 
COc1ccc(S(=O)(=O)Nc2cc(C)on2)cc1NC(C)=O | -2.61% (inactive) | 
O=C(CSc1nnc2n1CCCN2)c1ccccc1 | 24.4% (inactive) | 
Cc1ccc(CNC(=O)c2cccc3c2C(=O)c2ccc(N4CCC(C)CC4)cc2S3(=O)=O)cc1 | 13.2% (inactive) | 
COc1ccc(C(=O)N2CCN(c3ncccn3)CC2)cc1S(=O)(=O)N1CCOCC1 | -2.21% [at 1.84 µM] (inactive) | 
COc1ccc(C(=O)NCC2CCCCC2)cc1S(=O)(=O)N1CCCC1 | -5.34% (inactive) | 
CCC(=O)Nc1ccc2c(c1)nc(CCN1CCN(c3ccccn3)CC1)n2C | -10.8% (inactive) | 
O=C(c1cn(-c2ccccc2)nc1-c1cccnc1)N1CCN(S(=O)(=O)c2ccccc2F)CC1 | -2.08% (inactive) | 
O=C(/C=C/c1ccc(Cl)cc1)Nc1ccc(S(=O)(=O)Nc2ncccn2)cc1 | 0.261% (inactive) | 
Cc1ccc(-c2cn(S(=O)(=O)c3cccc([N+](=O)[O-])c3)nc2N)cc1 | -1.34% (inactive) | 
Cc1ccc(NC(=O)CCC(=O)N2CCC(c3ccccc3)=N2)cc1S(=O)(=O)N1CCCCC1 | -1.45% (inactive) | 
CC(=O)C[C@@H](O)CC(=O)[C@H]1OC(=O)CCCCCCc2ccccc21 | -2.8% (inactive) | 
COc1ccc(CNC(=O)COc2ccccc2C(=O)c2cnn(-c3ccccc3)c2)cc1OC | 26.5% (inactive) | 
CCOC(=O)c1ccc(NC(=S)Nc2cc(C)cc(C)n2)cc1 | -5.29% (inactive) | 
O=C(Oc1cccc(NC2=NS(=O)(=O)c3ccccc32)c1)c1ccncc1 | 2.13% (inactive) | 
CC(=O)Nc1ccc(NC(=O)CCN2C(=O)C3CC=CCC3C2=O)cc1 (centres undefined) | 0.165% (inactive) | 
CCS(=O)(=O)n1nc(-c2ccccc2)nc1SCc1ccccc1 |  | 3.55 µM (active)
O=c1c2ccccc2c(-c2ccc(F)cc2)nn1-c1ccc(C(F)(F)F)cc1 | -4.99% (inactive) | 
CCn1c(=N)n(CC(=O)c2cccc(OC)c2)c2ccccc21 |  | 3.55 µM (active)
CCN(C(=O)COC(=O)c1c(C)nn(-c2ccccc2)c1Cl)c1c(N)n(Cc2ccccc2)c(=O)[nH]c1=O | -0.895% (inactive) | 
Cc1ccc(C(=O)CSc2nc3ccccc3c(=O)n2N)o1 |  | 3.98 µM (active)
Cc1ccc(-n2c(SCC(=O)N3CCC(C(=O)O)CC3)nc3ccccc3c2=O)cc1C |  | 3.55 µM (active)
COc1ccc2oc(=O)c(C(=O)N3CCCc4ccccc43)cc2c1 | -5.28% (inactive) | 
CN(C(=O)CSc1nnc(-c2ccc(C(C)(C)C)cc2)n1C)C1CCS(=O)(=O)C1 (centres undefined) | 1.03% (inactive) | 
Cc1ccc(C(=O)N/C(=C/c2cccs2)C(=O)NCC2CCCO2)cc1 (centres undefined) | -0.594% (inactive) | 

SMILES | activation | Potency
CCN(CC)CCN1C(=O)C(=O)/C(=C(/O)c2cnn(-c3ccccc3)c2C)C1c1cccs1 (centres undefined) |  | 3.98 µM (active)
Cc1ccc(NC(=O)Cn2c(C)csc2=O)cc1 | 13.8% (inactive) | 
CCOC(=O)C1=C(c2ccccc2)O/C(=C(/C(=O)OC)C(F)(F)F)S1 | 10.5% (inactive) | 
Brc1ccc2nc(N3CCCC3)sc2c1 |  | 2 µM (active)
COc1ccc(NC(=O)Cn2cc(C(=O)c3ccncc3)c(=O)c3cc(C)ccc32)cc1Cl | -0.38% (inactive) | 
CC(=O)NCCC(=O)Nc1cc(S(=O)(=O)N2CCCCC2)ccc1Oc1cccc(C)c1 | -0.163% (inactive) | 
CC(=O)C1(C)N(O)C(C)(C)C(c2cccs2)=[N+]1[O-] (centres undefined) |  | 0.1 µM (active)
COc1ccc(NC(=O)Nc2cccc3cccnc23)cc1 | 16.2% (inactive) | 
Nc1c(C(=O)OCC(=O)Nc2ccc(OC(F)F)cc2)[nH]c(=O)[nH]c1=O | 0.835% (inactive) | 
CSc1ncccc1C(=O)NC1CCCCCC1 | -4.31% (inactive) | 
O=C(C[n+]1cc(Br)cc2ccccc21)c1ccc(F)cc1 | -1.7% (inactive) | 
NC(=O)COC(=O)/C=C/c1ccc2ccccc2n1 | -2.5% (inactive) | 
O=C(Cn1c(-c2cncs2)nc2ccccc21)NC1CCCC1 | -3.48% (inactive) | 
O=C(CNS(=O)(=O)c1ccc2ccccc2c1)Nc1ccc(F)c(F)c1F | -5.75% (inactive) | 
COc1ccccc1C(CNC(=O)c1cccc(S(=O)(=O)Nc2ccc(F)cc2)c1)N(C)C (centres undefined) | -2.49% (inactive) | 
COc1ccccc1-c1cc(C(=O)NCCCn2ccnc2)no1 | 0.398% (inactive) | 
CCN(CC)S(=O)(=O)c1ccc2[nH]c(=O)cc(C(=O)N(C)C3CCS(=O)(=O)C3)c2c1 (centres undefined) | -0.834% (inactive) | 
O=C(COC(=O)CNC(=O)C1CCCCC1)Nc1cccc(F)c1 | 5.42% (inactive) | 
COC(=O)c1ccc(NCC(=O)c2ccccc2)cc1 |  | 2.51 µM (active)
O=C(c1ccc2nc(N3CCOCC3)sc2c1)N1CCN(c2ccc(Cl)cc2)CC1 | 2.53% (inactive) | 
c1ccc2[nH]c(-c3nc4ccccc4[nH]3)nc2c1 |  | 1.26 µM (active)
COC(=O)C1=C(C)NC(=S)NC1c1ccc(OCC(=O)N2CC(C)OC(C)C2)c(OC)c1 (centres undefined) | -1.43% (inactive) | 
COc1ccc(-c2nc3n(c2Br)CCC3)cc1 |  | 2.82 µM (active)
COc1cccc(/C=C/c2ccc3ccccc3n2)c1OC(C)=O |  | 1 µM (active)
CCc1ccccc1NC(=O)[C@@H]1CCC(=O)N1C1OC(=O)c2c1ccc(OC)c2OC (some centres undefined) | -0.58% (inactive) | 
CC(C)(Oc1ccc(Cl)cc1)C(=O)OCC(=O)NCCc1ccc(S(N)(=O)=O)cc1 | -3.7% (inactive) | 
